Laboratory results: PubChem BioAssay (EPA / NIEHS)
Inconclusive results are not listed. The source made the active and inactive calls. How the source made its calls: active means hit-call score of the fitted dose curve at least 0.9, where 1 is the maximum; inconclusive means response in the unintended direction; inactive means score below 0.9.

The molecules below were run against human Raf-1 Proto-Oncogene, serine/threonine Kinase (RAF1), RAF1 (gene 5894) (UniProt P04049) (assay: NVS_ENZ_hRAF1: NovaScreen (NVS) Enzymatic Assay for human Raf-1 Proto-Oncogene, serine/threonine Kinase (RAF1) (AID 2283216)).
human Raf-1 Proto-Oncogene, serine/threonine Kinase (RAF1), RAF1 (gene 5894), sequence (P04049 whole entry, looked up): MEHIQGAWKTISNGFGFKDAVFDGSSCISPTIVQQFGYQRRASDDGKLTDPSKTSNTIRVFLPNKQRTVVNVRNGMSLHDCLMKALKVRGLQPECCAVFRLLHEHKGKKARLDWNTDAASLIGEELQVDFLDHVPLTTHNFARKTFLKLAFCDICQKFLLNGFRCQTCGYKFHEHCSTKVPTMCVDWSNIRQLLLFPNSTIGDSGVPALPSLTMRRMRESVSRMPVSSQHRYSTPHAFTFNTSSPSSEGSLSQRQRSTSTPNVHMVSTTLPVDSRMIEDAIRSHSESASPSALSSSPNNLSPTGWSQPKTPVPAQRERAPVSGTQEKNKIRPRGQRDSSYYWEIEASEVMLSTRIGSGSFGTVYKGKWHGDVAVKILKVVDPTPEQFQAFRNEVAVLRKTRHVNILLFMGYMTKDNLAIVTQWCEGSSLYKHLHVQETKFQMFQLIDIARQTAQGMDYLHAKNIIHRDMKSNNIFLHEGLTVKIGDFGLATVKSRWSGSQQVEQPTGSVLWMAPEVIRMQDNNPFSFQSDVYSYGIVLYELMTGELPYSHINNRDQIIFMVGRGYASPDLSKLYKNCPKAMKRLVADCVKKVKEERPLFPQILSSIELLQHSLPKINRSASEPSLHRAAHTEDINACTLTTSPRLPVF
How it was run: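 Cell-free recombinant kinase with specific fluorescent substrate, product separated by electrophoretic mobility shift; read 1 h after dosing. Primary screen at 25 uM in duplicate; hits then run in concentration-response up to 50 uM, fitted as loss of signal versus DMSO.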

| Structure (SMILES) | outcome |
| --- | --- |
| O=C(O)Cc1cc(I)c(Oc2ccc(O)c(I)c2)c(I)c1 | inactive |
| N[C@@H](Cc1cc(I)c(Oc2ccc(O)c(I)c2)c(I)c1)C(=O)O | inactive |
| O=C(O)CCCCC(=O)O | inactive |
| O=C(O)c1ccccc1C(c1ccc(O)cc1)c1ccc(O)cc1 | inactive |

These molecules were tested against human Tyrosine Protein Kinase Receptor Tie-2 (Tie2), TEK (gene 7010) (UniProt Q02763) (assay: NVS_ENZ_hTie2: NovaScreen (NVS) Enzymatic Assay for human Tyrosine Protein Kinase Receptor Tie-2 (Tie2) (AID 2283225)).
human Tyrosine Protein Kinase Receptor Tie-2 (Tie2), TEK (gene 7010), sequence (Q02763 whole entry, looked up): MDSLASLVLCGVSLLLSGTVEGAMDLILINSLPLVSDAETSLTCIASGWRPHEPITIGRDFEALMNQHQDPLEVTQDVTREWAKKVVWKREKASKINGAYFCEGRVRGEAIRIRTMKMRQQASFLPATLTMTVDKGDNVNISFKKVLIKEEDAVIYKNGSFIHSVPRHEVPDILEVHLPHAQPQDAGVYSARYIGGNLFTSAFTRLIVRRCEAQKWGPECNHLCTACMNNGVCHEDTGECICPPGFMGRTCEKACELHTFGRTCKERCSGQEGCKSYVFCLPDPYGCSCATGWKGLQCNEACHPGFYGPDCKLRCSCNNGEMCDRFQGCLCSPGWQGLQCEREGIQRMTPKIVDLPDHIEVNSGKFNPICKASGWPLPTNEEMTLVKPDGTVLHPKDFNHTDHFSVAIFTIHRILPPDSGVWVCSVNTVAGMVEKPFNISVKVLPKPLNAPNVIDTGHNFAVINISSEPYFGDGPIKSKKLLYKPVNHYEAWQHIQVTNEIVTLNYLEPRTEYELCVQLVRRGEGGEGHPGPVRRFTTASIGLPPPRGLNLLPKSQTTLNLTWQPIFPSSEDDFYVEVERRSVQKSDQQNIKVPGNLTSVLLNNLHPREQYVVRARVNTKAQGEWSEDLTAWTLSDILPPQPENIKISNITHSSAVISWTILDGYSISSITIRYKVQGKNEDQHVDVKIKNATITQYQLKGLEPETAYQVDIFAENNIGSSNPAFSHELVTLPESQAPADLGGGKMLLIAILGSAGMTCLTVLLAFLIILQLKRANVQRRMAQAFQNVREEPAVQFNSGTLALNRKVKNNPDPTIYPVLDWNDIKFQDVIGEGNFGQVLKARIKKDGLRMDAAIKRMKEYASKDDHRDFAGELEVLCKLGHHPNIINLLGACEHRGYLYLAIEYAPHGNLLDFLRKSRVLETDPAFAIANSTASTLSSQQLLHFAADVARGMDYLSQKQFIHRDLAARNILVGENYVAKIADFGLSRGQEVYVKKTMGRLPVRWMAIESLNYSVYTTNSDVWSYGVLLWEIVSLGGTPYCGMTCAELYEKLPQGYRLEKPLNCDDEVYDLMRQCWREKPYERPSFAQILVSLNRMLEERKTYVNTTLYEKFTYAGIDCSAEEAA
How it was run: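 Recombinant human Tie2 kinase activity was read cell-free by fluorescence with electrophoretic mobility shift, 1 hour after dosing. The screen used 25 uM in duplicate, then concentration-response up to 50 uM. Signal loss was scored against DMSO.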

| Structure (SMILES) | outcome |
| --- | --- |
| N[C@@H](Cc1cc(I)c(Oc2ccc(O)c(I)c2)c(I)c1)C(=O)O | inactive |
| CCC(O)=C1C(=O)CC(C(=O)O)CC1=O (stereo not given) | inactive |
| C[Si]1(C)O[Si](C)(C)O[Si](C)(C)O[Si](C)(C)O1 | inactive |
| O=C(Oc1ccccc1)c1cccc(C(=O)Oc2ccccc2)c1 | inactive |
| CCCC(CCC)C(=O)O | inactive |
| Cc1[nH]nc2c1N=C(c1ccccc1Cl)c1cc([N+](=O)[O-])ccc1N2 | inactive |

What follows are molecules tested against Voltage-dependent N-type calcium channel subunit alpha-1B (Rattus norvegicus) (UniProt Q02294) (assay: NVS_IC_rCaChN: NovaScreen (NVS) Ion Channel Assay for rat Calcium Channel, Type N (CaChN) (AID 2283317)).

| Structure (SMILES) | outcome |
| --- | --- |
| CN(C)CCCN(C)CCCN(C)C | inactive |
| Cc1nccn1-c1ccc(Sc2cccc(C3(C(N)=O)CCOCC3)c2)cc1 | inactive |
| Cc1oc(-c2ccccc2)nc1CCOc1cccc2c1ccn2CCC(=O)O | inactive |
| C[C@@H](Oc1ccc(CNC(=O)c2cccnc2Oc2ccc3c(c2)OCO3)c(F)c1)C(=O)O | inactive |
| NCC1(Cc2noc(=O)[nH]2)CCCCC1 | inactive |
